Results filed as inconclusive are left out. Active and inactive are the calls of the source. The calls were made as follows: active = hit-call score of the fitted dose curve at least 0.9, where 1 is the maximum; inconclusive = response in the unintended direction; inactive = score below 0.9.

This is an account of results in PubChem BioAssay (EPA / NIEHS).

This experiment in a line: ACEA_ER_AUC_viability: ACEA Biosciences xCELLigence Real-Time Cell Analysis on Estrogen Receptor Agonism for Viability (AID 2283782).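 Also: continuous compound exposure with impedance area under curve over 80 h; hit means loss of impedance signal meaning reduced cell growth or viability.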 The method in brief:
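T47D cells preconditioned in phenol red-free RPMI with charcoal-stripped FBS, then dosed with 8-point 1:4 series from 100 uM (up to 0.5% DMSO). Impedance monitored up to ~80 h; area-under-curve loss versus DMSO taken as viability.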
As to `CCOC(=O)CC(C)O` (stereo not given), the outcome was inactive.
On to `O=P(O)(O)O`, for which the compound was called inactive.
The term AC50 denotes the concentration giving half of the maximal activity seen. Turning to `CC(C)(N=C=O)c1cccc(C(C)(C)N=C=O)c1`, the AC50 is 33.1 µM (active).
In the case of `C=CC(=C)CCCC(C)(C)OC(C)=O`, the compound was called inactive.
As for `COC(=O)c1ccc(C)cc1C1=NC(C)(C(C)C)C(=O)N1` (stereo not given) (tested in a mixture with another compound), the compound was called inactive.
Consider `CC1(C)COCN1`, for which the concentration at half-maximal activity (AC50) is 32.1 µM (active).
Turning to `OCC(O)c1ccccc1` (stereo not given), the result was inactive.
In the case of `O=[N+]([O-])c1cccc(Cl)c1`, the outcome was inactive.
Consider `C=Cc1ccncc1`, for which the AC50 is 37.3 µM (active).
The same measure, in the same setting: under `Oc1c(Cl)cc(Cl)c(Cl)c1Cc1c(O)c(Cl)cc(Cl)c1Cl` stands 5.27 µM (active); under `CCCCCCCCCCCCCCCC(=O)OC/C=C(C)/C=C/C=C(C)/C=C/C1=C(C)CCCC1(C)C`, 40 µM (active).
Regarding `C=C(C)C(=O)OCC(CC)(COC(=O)C(=C)C)COC(=O)C(=C)C`, the result was inactive.
For `CCCCCc1ccco1`, the concentration at half-maximal activity (AC50) is 35 µM (active).
On to `Cc1cc(C)nc(NS(=O)(=O)c2ccc(N)cc2)n1`, for which the compound was called inactive.
On the same count and under the same terms, under `Nc1ccc2c(O)cc(S(=O)(=O)O)cc2c1` stands “inactive”.
